Structures are written as SMILES. Records with an inconclusive call do not appear. A structure can be active in one record and inactive in another. Active and inactive are the calls of the source. Unless noted, calls come from the whole dose curve; as a rule, active = well fitted curve in the direction sought with a large enough effect in the repeat runs; inconclusive = weak or mixed curves; inactive = no such curve, though single readings can be large; an effect the other way counts as inactive or inconclusive.

Test [1] concerns the target Estrogen receptor (Homo sapiens) (UniProt P03372). Nature of the test: qHTS assay to identify small molecule antagonists of the estrogen receptor alpha (ER-alpha) signaling pathway using the BG1 cell line in the presence of 0.1 nM 17-beta-estradiol (AID 1259244). Note: nearly all actives have a fitted effect of over 50% in size. Note: potency is the fitted concentration of half-maximal effect. An outline of the steps: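 Estradiol at 0.1 nM (final) stimulates the endogenous ER-alpha of VM7Luc4E2 cells carrying an ERE-driven luciferase; compounds are co-incubated 22 h at 37C and luciferase output quantified by luminescence.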

Test [2] is described as follows: qHTS assay to identify small molecule HDAC inhibitors (AID 1259364).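 Note: wild-type HCT-116 cells with endogenous class I/II HDAC activity; top concentration of the series differs between compounds; nearly all actives have a fitted effect of over 45% in size.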 An outline of the steps: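 Read-out: luminescence of HDAC-Glo I/II reagent, 30 min RT, reflecting class I/II deacetylase activity in whole HCT-116 cells pre-exposed 2 h to DMSO-dissolved compounds.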
On the technique in general: qHTS replaces the single test concentration by a dilution series.

The nature of test [3]: qHTS assay to identify small molecule HDAC inhibitors - cell viability counter screen (AID 1259365). Note: series mostly up to about 92 µM; nearly all actives have a fitted effect of over 50% in size. In outline: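 Wild-type HCT-116 cells, 1,500/well, cultured overnight, then compound-treated 2 h at 37 C. Viability measured as ATP luminescence with CellTiter-Glo after 30 min at room temperature.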
A short description of test [4]: qHTS assay to identify small molecule agonists of the sonic hedgehog signaling (Shh) pathway - cell viability counter screen (AID 1259366). Note: nearly all actives have a fitted effect of over 50% in size. In outline: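 NIH/3T3-derived Gli1-Luc reporter cells, 2,000 per well, received compound after 4 h and were treated about 23 h at 37C. Viability measured in the same wells by CellTiter-Fluor fluorescence after 1 h.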
A short description of test [5]: qHTS assay to identify small molecule antagonists of the sonic hedgehog signaling (Shh) pathway - cell viability counter screen (AID 1259367). Note: nearly all actives have a fitted effect of over 55% in size. An outline of the steps:
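NIH/3T3-derived Gli1-Luc reporter cells (2,000 per well) rested 4 hr at 37 C, then received DMSO compounds plus conditioned medium. After 23 hr of treatment, CellTiter-Fluor was added for 1 hr at 37C and fluorescence read.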

Test [6] can be described thus: qHTS assay to identify small molecule agonists of the sonic hedgehog signaling (Shh) pathway (AID 1259368; calls by dose curve;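 note: NIH/3T3-derived 3T3Gli1-Luc cells carrying a stable Gli1-driven firefly luciferase reporter; series mostly up to about 92 µM; nearly all actives have a fitted effect of over 15% in size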). In outline: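 A Gli1 transcriptional response element controlled firefly luciferase in 3T3Gli1-Luc cells. Compounds and a positive control were added 4 hr after plating, and cells were incubated a further 24 hr at 37 C before luminescence detection.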
The nature of test [7]: qHTS assay to identify small molecule antagonists of the sonic hedgehog signaling (Shh) pathway (AID 1259369; calls by dose curve; note: nearly all actives have a fitted effect of over 45% in size). An outline of the steps: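 For antagonist detection, the reporter line received test compounds together with conditioned medium, incubated 24hr at 37 C, 5% CO2, then luminescence was recorded following 30min room-temperature luciferase reagent incubation.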
Test [8] addresses Estrogen receptor beta (Homo sapiens) (UniProt Q92731). The test can be described thus: qHTS assay to identify small molecule agonists of the estrogen receptor beta (ER-beta) signaling pathway (AID 1259377; active = well fitted activation curve with a large enough effect in the signal ratio in the repeat runs, not every such curve was filed as active; the % refers to the signal ratio). An outline of the steps: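 ER-beta-UAS-bla HEK293T cells in medium with 2% charcoal-stripped FBS were exposed to compounds for 16 h at 37C. Beta-lactamase reporter activity was read as fluorescence after 2 h with LiveBLAzer B/G FRET substrate at room temperature.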

Test [9] in a line: qHTS assay to identify small molecule agonists of the androgen receptor (AR) signaling pathway in the presence of an antagonist - cell viability counter screen (AID 1259379).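 Note: MDA-kb2 human breast cancer cells carrying an MMTV luciferase reporter; series mostly up to about 92 µM; nearly all actives have a fitted effect of over 25% in size.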 In outline:
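Seed MDA-kb2 at 3,000 cells/well; incubate 5 hr, 37C, 0% CO2. Add nilutamide to 3.0uM final, then pin compounds at 15 concentrations. Incubate 16 hr. Add CellTiter-Fluor at 15 hr, read fluorescence after 1 hr.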

Test [10] is described as follows: qHTS assay to identify small molecule agonists of the estrogen receptor beta (ER-beta) signaling pathway - cell viability counter screen (AID 1259380). Note: nearly all actives have a fitted effect of over 30% in size. Note: potency is the fitted concentration of half-maximal effect. In outline:
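CellTiter-Glo read, 30 min RT, same wells as bla assay; cells ER-beta-UAS-bla HEK293T; 16 hr compound, 37C; medium 2% charcoal-stripped FBS.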

Test [11] in a line: qHTS assay to identify small molecule antagonists of the estrogen receptor beta (ER-beta) signaling pathway - cell viability counter screen (AID 1259382).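 Note: HEK293T cells carrying ER-beta-UAS-bla reporter stimulated with estradiol; series mostly up to about 92 µM; nearly all actives have a fitted effect of over 55% in size.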 In outline:
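In this multiplexed counter screen, cells were seeded at 2,000 per well in medium with 2% charcoal-stripped FBS and incubated 6 hr before compound and 1nM final E2 were added. Sixteen hours later, ATP-based luminescence reported viability.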

Test [12] deals with Estrogen receptor (Homo sapiens) (UniProt P03372). Nature of the test: qHTS assay to identify small molecule agonists of the estrogen receptor alpha (ER-alpha) signaling pathway in the presence of an antagonist (AID 1259383; calls by dose curve; note: top concentration of the series differs between compounds; nearly all actives have a fitted effect of over 15% in size). An outline of the steps: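 Stably transfected VM7Luc4E2 reporter cells, kept 5 days in charcoal-stripped serum, received ICI-182,780 at 10.0nM final before compound addition. Following 22hr incubation at 37C and 5% CO2, luciferase signal was read by luminescence.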
Chain of Estrogen receptor (Homo sapiens) (P03372 whole entry, looked up): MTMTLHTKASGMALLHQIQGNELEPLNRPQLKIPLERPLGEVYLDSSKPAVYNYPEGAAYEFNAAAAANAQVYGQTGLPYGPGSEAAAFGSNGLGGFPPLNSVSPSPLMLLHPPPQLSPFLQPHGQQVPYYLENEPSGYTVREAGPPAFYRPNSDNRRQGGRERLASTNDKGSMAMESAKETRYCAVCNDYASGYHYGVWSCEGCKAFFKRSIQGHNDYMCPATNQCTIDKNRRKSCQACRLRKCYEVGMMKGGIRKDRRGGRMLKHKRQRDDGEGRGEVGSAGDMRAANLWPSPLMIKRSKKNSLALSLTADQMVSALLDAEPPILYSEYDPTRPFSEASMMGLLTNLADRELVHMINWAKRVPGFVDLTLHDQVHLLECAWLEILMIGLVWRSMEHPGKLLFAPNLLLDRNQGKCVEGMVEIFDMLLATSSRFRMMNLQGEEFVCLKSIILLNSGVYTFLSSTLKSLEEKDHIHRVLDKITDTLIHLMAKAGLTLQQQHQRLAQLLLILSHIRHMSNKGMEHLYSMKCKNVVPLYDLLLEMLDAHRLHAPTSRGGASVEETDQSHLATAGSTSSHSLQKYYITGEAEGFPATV

Test [13] has as its target Thyrotropin receptor (Homo sapiens) (UniProt P16473). Nature of the test: qHTS assay to identify small molecule antagonists of the thyroid stimulating hormone receptor (TSHR) signaling pathway (AID 1259385; calls by dose curve; note: nearly all actives have a fitted effect of over 20% in size). In outline: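 TSHR-HEK293 cells were plated and held 18 h at 37C/5% CO2, then given compound plus Ro20-1724 and stimulated with TSH at 1.5 ng/mL final. After 30 min at room temperature, cAMP was detected with cAMP-d2/anti-cAMP-cryptate (1 h) by fluorescence.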

A short description of test [14]: qHTS assay to identify small molecule agonists of the estrogen receptor alpha (ER-alpha) signaling pathway in the presence of an antagonist - cell viability counter screen (AID 1259386).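 Note: series mostly up to about 92 µM; cells exposed to compounds for 22 h at 37 °C before the viability read; nearly all actives have a fitted effect of over 30% in size.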 In outline:
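Viability counter screen using VM7Luc4E2 (full-length ER-alpha, four ERE-luciferase). The cells were treated with compounds alongside ICI-182,780 10.0nM for 22hr, and live-cell protease fluorescence was quantified with CellTiter-Fluor.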

The target in test [15] is Progesterone receptor (Homo sapiens) (UniProt P06401). The test can be described thus: qHTS assay to identify small molecule agonists of the progesterone receptor (PR) signaling pathway (AID 1346784; calls by dose curve; note: nearly all actives have a fitted effect of over 30% in size). An outline of the steps: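 PR-UAS-bla HEK 293T cells (beta-lactamase reporter under UAS) in 2% charcoal-stripped FBS, dosed with 23 nL compound after 6 hr, incubated 16hr at 37C. LiveBLAzer B/G FRET substrate added, fluorescence read after 2 hours.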
Chain of Progesterone receptor (Homo sapiens) (P06401 whole entry, looked up): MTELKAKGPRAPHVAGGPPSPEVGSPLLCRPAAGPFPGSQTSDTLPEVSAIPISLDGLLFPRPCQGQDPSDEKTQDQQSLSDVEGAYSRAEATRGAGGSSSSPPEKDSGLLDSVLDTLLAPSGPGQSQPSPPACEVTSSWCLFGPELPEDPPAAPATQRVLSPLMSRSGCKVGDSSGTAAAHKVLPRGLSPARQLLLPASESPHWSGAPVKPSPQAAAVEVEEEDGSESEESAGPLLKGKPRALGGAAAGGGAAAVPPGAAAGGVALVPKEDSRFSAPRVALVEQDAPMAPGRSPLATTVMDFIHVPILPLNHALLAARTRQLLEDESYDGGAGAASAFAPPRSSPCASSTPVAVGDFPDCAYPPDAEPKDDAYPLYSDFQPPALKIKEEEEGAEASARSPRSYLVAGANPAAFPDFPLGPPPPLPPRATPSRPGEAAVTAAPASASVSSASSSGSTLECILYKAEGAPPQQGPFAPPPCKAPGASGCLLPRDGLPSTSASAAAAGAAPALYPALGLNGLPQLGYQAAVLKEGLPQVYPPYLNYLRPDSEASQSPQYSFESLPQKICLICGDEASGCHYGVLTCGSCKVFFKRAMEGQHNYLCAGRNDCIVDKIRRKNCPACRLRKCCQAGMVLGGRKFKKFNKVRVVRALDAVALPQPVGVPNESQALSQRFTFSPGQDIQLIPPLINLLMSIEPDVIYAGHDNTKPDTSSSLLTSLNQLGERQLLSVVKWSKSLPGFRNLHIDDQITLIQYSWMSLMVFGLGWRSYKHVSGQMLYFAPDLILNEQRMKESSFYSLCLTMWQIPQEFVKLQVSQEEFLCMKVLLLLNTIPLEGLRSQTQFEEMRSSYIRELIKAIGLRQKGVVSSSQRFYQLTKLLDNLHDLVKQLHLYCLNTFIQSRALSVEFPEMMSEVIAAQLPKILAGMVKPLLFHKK

The target is the same in test [16]. The test can be described thus: qHTS assay to identify small molecule antagonists of the progesterone receptor (PR) signaling pathway (AID 1346795; active = well fitted inhibition curve with a large enough effect in the signal ratio in the repeat runs, not every such curve was filed as active; the % refers to the signal ratio). In outline:
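PR-UAS-bla HEK293T cells with beta-lactamase reporter under UAS control, in 2% charcoal-stripped FBS, treated with compounds plus 1 nM promegestone (R5020, final) for 16 hr at 37C. Read-out: FRET beta-lactamase substrate fluorescence after 2 hr at room temperature.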

Test [17] has as its target Androgen receptor (Homo sapiens) (UniProt P10275). Nature of the test: qHTS assay to identify small molecule agonists of the androgen receptor (AR) signaling pathway in the presence of an antagonist (AID 1259381; calls by dose curve; note: nearly all actives have a fitted effect of over 15% in size). In outline:
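Test compounds at 15 concentrations were incubated for 16hr with MDA-kb2 reporter cells in presence of 3.0uM nilutamide (final). Signal: ONE-Glo luciferase luminescence.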

Test [18] is described as follows: qHTS assay to identify small molecule agonists or antagonists of the thyroid stimulating hormone receptor (TSHR) signaling pathway - wild type cell line counter screen (AID 1259384; calls by dose curve). In outline:
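Wild-type HEK293 cells were plated 18 h at 37 C/5% CO2, pin-dosed with compound plus Ro20-1724 medium, held 30 min at room temperature, then given cAMP-d2 and anti-cAMP-cryptate; fluorescence was read after 1 h. Fifteen concentrations, triplicate.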

The nature of test [19]: qHTS assay to identify small molecule antagonists of the progesterone receptor (PR) signaling pathway - cell viability counter screen (AID 1346798). Note: series mostly up to about 92 µM; nearly all actives have a fitted effect of over 50% in size. In outline:
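PR-UAS-bla HEK293T cells, 3,000/well in 2% charcoal-stripped FBS medium, dosed with compounds plus R5020 agonist and incubated 16 h at 37C. Viability then measured in the same wells by CellTiter-Glo luminescence after 30 min at RT.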

Chain of Androgen receptor (Homo sapiens) (P10275 whole entry, looked up): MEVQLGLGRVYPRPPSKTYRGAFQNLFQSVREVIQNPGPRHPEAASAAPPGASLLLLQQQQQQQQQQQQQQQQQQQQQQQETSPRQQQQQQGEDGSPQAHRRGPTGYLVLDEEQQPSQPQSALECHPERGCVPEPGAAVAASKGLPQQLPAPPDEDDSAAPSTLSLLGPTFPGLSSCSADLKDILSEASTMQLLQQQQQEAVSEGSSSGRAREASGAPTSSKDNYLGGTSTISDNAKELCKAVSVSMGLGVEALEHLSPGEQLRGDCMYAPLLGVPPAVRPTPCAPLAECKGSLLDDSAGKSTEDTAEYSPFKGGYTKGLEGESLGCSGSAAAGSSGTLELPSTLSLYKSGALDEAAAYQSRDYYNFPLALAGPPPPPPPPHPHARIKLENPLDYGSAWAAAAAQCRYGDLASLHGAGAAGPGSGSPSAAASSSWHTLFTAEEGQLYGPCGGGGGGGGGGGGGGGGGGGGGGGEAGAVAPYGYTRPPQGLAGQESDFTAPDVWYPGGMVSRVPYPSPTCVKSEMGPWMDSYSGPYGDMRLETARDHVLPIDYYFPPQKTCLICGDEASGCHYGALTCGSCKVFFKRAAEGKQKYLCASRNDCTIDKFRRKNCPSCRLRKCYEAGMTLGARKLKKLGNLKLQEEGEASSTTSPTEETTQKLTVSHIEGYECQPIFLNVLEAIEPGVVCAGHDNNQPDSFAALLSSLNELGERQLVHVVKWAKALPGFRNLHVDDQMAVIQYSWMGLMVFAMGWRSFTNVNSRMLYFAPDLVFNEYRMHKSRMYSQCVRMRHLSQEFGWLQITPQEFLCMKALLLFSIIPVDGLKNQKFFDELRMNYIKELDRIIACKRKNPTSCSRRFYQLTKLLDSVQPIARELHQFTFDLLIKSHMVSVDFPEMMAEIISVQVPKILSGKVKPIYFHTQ
Chain of Thyrotropin receptor (Homo sapiens) (P16473 whole entry, looked up): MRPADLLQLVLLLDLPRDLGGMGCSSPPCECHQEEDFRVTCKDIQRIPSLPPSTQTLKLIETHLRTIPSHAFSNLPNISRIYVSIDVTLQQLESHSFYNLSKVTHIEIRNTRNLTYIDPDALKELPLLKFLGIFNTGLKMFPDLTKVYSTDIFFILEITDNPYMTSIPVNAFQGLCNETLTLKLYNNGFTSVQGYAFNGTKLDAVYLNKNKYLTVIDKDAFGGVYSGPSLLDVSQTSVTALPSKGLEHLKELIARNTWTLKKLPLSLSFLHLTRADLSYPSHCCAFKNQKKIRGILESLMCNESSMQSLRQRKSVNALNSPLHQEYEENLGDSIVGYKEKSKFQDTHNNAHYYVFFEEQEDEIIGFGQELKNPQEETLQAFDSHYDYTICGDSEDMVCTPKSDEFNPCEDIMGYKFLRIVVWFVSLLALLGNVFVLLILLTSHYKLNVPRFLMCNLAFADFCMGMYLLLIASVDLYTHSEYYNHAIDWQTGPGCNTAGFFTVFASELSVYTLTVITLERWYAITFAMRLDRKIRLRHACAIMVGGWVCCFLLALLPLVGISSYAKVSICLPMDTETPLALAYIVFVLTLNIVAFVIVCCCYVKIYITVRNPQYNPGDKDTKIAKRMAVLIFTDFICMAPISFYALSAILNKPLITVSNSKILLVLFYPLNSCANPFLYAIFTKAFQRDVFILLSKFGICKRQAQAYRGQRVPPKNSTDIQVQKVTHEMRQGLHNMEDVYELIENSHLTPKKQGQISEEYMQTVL
Chain of Estrogen receptor beta (Homo sapiens) (Q92731 whole entry, looked up): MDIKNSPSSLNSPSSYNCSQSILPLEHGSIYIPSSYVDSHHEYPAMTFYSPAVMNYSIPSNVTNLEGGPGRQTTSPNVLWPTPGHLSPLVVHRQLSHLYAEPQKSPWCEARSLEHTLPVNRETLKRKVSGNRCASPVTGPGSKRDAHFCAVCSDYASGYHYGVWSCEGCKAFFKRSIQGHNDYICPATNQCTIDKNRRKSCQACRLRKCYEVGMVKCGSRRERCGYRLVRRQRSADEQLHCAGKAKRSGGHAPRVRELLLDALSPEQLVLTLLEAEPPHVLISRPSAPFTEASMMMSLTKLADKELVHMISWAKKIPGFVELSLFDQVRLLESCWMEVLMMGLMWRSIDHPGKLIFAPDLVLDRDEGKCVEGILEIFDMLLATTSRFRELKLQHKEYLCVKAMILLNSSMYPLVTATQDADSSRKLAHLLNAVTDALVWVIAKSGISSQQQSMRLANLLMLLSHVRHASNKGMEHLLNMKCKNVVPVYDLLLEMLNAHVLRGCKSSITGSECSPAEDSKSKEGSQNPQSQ

For the compound `O=NN1CCCC1`, the Potency is 20.2 µM (active) and inactive in [1]; 20.2 µM (active) and inactive in [10]. Moreover, the Potency entry in test [2], in test [4], in [5], in test [7], in test [8] and in [11] was “inactive” throughout. Moreover, the Potency result in test [12], in test [13] and in [16] was “inactive” each time. The result in [3], in test [6], in test [9], in test [14] and in test [15] was inactive.
Regarding `CCCN(CCC)c1c([N+](=O)[O-])cc(C(F)(F)F)cc1[N+](=O)[O-]`, the Potency entry in [1], in test [2], in [4], in [5], in [7] and in test [10] was “inactive” in each case. Moreover, the Potency entry in test [11], in test [12], in [13], in test [16] and in test [19] was “inactive” in each case. Besides, the call in test [3], in [6], in test [9], in [17], in [18] and in test [14] was inactive. Moreover, the outcome in [15] was inactive.
For `O=[N+]([O-])c1ccc([As](=O)(O)O)cc1`, the Potency result in test [1], in test [2], in [4], in [5], in test [7] and in test [10] was “inactive” each time. The Potency entry in test [11], in [12], in test [13], in test [16] and in test [19] was “inactive” throughout. Also, the call in test [3], in test [6], in [9], in test [18], in [14] and in test [15] was inactive.
`CCCCCOC(=O)c1ccccc1C(=O)OCCCCC`: the Potency result in test [1], in [2], in [4], in test [5], in test [7] and in test [8] was “inactive” throughout. Moreover, the Potency result in test [10], in [11], in [12], in test [13] and in test [19] was “inactive” throughout. The result in test [3], in [6], in test [9], in test [18], in test [14] and in [15] was inactive.
Consider `Cc1cccc([N+](=O)[O-])c1`, for which the Potency entry in test [1], in test [2], in test [4], in [5], in test [7] and in [10] was “inactive” throughout. Besides, the Potency result in test [11], in [12], in test [13], in test [16] and in test [19] was “inactive” throughout. The call in [3], in test [6], in test [9], in test [14] and in test [15] was inactive.
As for `C=CC(N)=O`, the Potency entry in [1], in test [2], in test [4], in test [5], in test [7] and in [10] was “inactive” in each case. Further, the Potency entry in test [11], in test [12], in [13] and in test [19] was “inactive” each time. The compound was called inactive in [3], in [6], in test [9] and in test [14].
Turning to `COC(=O)NC(=S)Nc1ccccc1NC(=S)NC(=O)OC`, the Potency result in [1], in [2], in test [4], in [5], in test [7] and in test [8] was “inactive” throughout. Besides, the Potency entry in test [10], in test [11], in test [12], in test [13], in [16] and in test [19] was “inactive” throughout. In addition, the compound was classed as inactive in [3], in test [6], in test [9], in [14] and in test [15].
Turning to `CCOP(OCC)OCC`, the Potency entry in [1], in [2], in [4], in [5], in test [7] and in test [10] was “inactive” each time. The Potency result in test [11], in test [12], in test [16] and in test [19] was “inactive” throughout. The outcome in test [3], in [6], in test [9], in test [14] and in test [15] was inactive.
Regarding `Cc1[nH]c(=O)n(C(C)(C)C)c(=O)c1Cl`, the Potency entry in test [1], in test [2], in test [4], in [5], in test [7] and in test [10] was “inactive” in each case. Further, the Potency entry in [11], in test [12], in test [13], in test [16] and in test [19] was “inactive” throughout. The result in test [3], in test [6], in [9], in test [17], in test [14] and in test [15] was inactive.

Source of the values: PubChem BioAssay (Tox21).
